In PubChem BioAssay AID624296 (National Center for Advancing Translational Sciences (NCATS), 2012):
Out of some 350,000 compounds screened, about 9,900 (2.8%) were called active. Entries that show only a call come without a potency. About 15% were inconclusive and are not listed. Calls follow the shape of the dose curve; as a rule, active = well fitted activation curve with a large enough effect; inconclusive = small, poorly fitted or top-dose-only effect; inactive = no such curve, though single readings can be large or run the other way. This excerpt belongs to a sample that is enriched for actives.

assay: A quantitative high throughput screen for small molecules that induce DNA re-replication in MCF 10a normal breast cells.; also: nearly all actives have a fitted effect of over 50% in size; conditions: MCF 10A DNA re-replication, Hoechst nuclear intensity, 48 h; series mostly up to 46.1 µM
Text: H Molecular Libraries Probe Production Network [MLPCN]
NIH Chemical Genomics Center [NCGC]
Assay Provider: Melvin DePamphilis, NICHD, NIH
Eukaryotic cells normally restrict genome duplication to once per cell division. When this process is aberrant, DNA re-replication occurs when cells reinitiate DNA replication before the first round of replication is complete. DNA re-replication induces the DNA damage response, arrests cell proliferation, and triggers apoptosis. The cell cycle components cyclin A, Cdt-1, Cdc6 and geminin are critical regulators of this process and their misregulation results in DNA re-replication in normal and cancer cells. To identify compounds that induce re-replication in normal cells, an image-based assay was used to measure DNA content of nuclei, as detected by the fluorescent DNA binding dye, Hoechst. Cell nuclei were imaged by a fluorescence scanning plate imager and compounds that induce DNA re-replication were identified by the increase of nuclei with elevated fluorescence intensity
For screening, 250 cells in 5 uL/well were dispensed into black clear 1536-well plates (Aurora) using a solenoid-based dispenser. Following transfer of 23 nL compound or DMSO vehicle by a pin tool, the plates were incubated 48 hr at 37 C and 5% CO2. After addition of 1 uL/well Hoescht stain, the plates were incubated 40 min at 37 C, 5% CO2 and total intensity of fluorescent objects (nuclei) were enumerated by an Acumen Explorer Ex3 (TTP LabTech) fluorescence scanning plate imager (405 nm excitation, 500-530 nm emission).
Keywords: NIH Roadmap, MLPCN, MLI, MLSMR, qHTS, NCGC, DNA replication, cancer
Potency is read from the fitted curve at half-maximal effect.

| SMILES | Potency |
| --- | --- |
| O=c1c2ccccc2nc(-c2ccco2)n1-c1ccc(Br)cn1 | inactive |
| COc1cc(Cn2c(N)c(C(=O)NCc3ccco3)c3nc4ccccc4nc32)cc(OC)c1OC | 2.31 µM (active) |
| Cc1ncsc1CCCl | inactive |
| CCNC[C@H](O)c1cccc(O)c1 | inactive |
| COc1cc(-n2c(=S)[nH]c3ccc(C)cc3c2=O)c(Cl)cc1Cl | 13 µM (active) |
| CCc1ccc(OCC(=O)N2CCN(CC(=O)Nc3ccccc3Cl)CC2)cc1 | inactive |
| CC1CNCCN1c1ccc(Cl)cc1 (stereo not given) | inactive |
| CN(C)CC1Oc2ccccc2OC1(O)c1ccccc1 (stereo not given) | 2.59 µM (active) |
| c1ccc(C(CN2CCCCC2)c2ccccc2)cc1 | inactive |
| N#CC1=C(N)Oc2c(c(=O)oc3ccccc23)C1c1ccccc1OC(=O)c1cccs1 (stereo not given) | 20.6 µM (active) |
| CC(=O)OC1C([N+]2(C)CCCCC2)C[C@H]2C3CC[C@H]4C[C@H](OC(C)=O)C([N+]5(C)CCCCC5)CC4(C)C3CCC12C (stereo not given in full) | inactive |
| C[C@]12CC[C@H](O)CC1=C([N+](=O)[O-])CC1C2CC[C@@]2(C)C1CC[C@@H]2O (stereo not given in full) | inactive |
| c1ccc2sc(SNC3CCCCC3)nc2c1 | inactive |
| CCC1(c2ccccc2)C(=O)NC(=O)N(C)C1=O (stereo not given) | inactive |
| Brc1cc(Br)c(Oc2cc(Br)c(Br)cc2Br)cc1Br | 14.6 µM (active) |
| COc1ccc2c(c1)NP(=S)(c1ccccc1)N2 (stereo not given) | inactive |
| C=CCN1CCC23c4c5ccc(O)c4O[C@H]2C(=O)CC[C@@]3(O)C1C5 (stereo not given in full) | inactive |
| c1cc2c(cc1C1OCC3C(c4ccc5c(c4)OCO5)OCC13)OCO2 (stereo not given) | inactive |
| COc1ccc2cc1Oc1ccc(cc1)C[C@H]1c3cc(c(OC)cc3CCN1C)Oc1c(O)c(OC)cc3c1[C@H](C2)N(C)CC3 | 20.6 µM (active) |
| CC1C(=O)OC2CCN3CC=C(COC(=O)C(C)(O)C1(C)O)C23 (stereo not given) | inactive |
| CNCC[C@H](Oc1ccc(C(F)(F)F)cc1)c1ccccc1 | inactive |
| CCNc1nc2[nH]c(=O)c3c(c2s1)OC(N)=C(C#N)C3c1cccs1 (stereo not given) | inactive |
| COc1ccc2c3c1O[C@H]1C[C@@H](O)C=C[C@@]31CCN(C)C2 | inactive |
| C/C(=N/O)c1ccc2ccc3ccccc3c2c1 | 25.9 µM (active) |

| SMILES | Potency |
| --- | --- |
| COc1ccc(C2CC(c3cccs3)=NN2c2nc(C)c(C(C)=O)s2)cc1OC (stereo not given) | 3.26 µM (active) |
| COC1=C[C@@H]2[C@@H]3Cc4ccc(OC)c(O)c4[C@]2(CCN3C)CC1=O | inactive |
| O=[N+]([O-])c1cnc2ccc3ccccc3c2c1 | inactive |
| COc1c(O)ccc2c1-c1c3c(cc4c1C(C2)N(C)CC4)OCO3 (stereo not given) | inactive |
| C[C@]12CCC3C(CC[C@H]4[C@H](O)[C@H](O)CC[C@]34C)C1CC[C@@H]2O (stereo not given in full) | inactive |
| CCC(=O)c1ccc(OCC(=O)N2CCN(CC(=O)Nc3ccc(C)cc3)CC2)cc1 | inactive |
| CCC(=O)OC(Cc1ccccc1)(c1ccccc1)C(C)CN(C)C (stereo not given) | inactive |
| CNC(C)[C@@H](O)c1ccccc1 (stereo not given in full) | inactive |
| CC1([N+](=O)[O-])COP(=O)(Nc2ccc(F)cc2)OC1 (stereo not given) | inactive |
| Cc1cccc([C@H](C)c2cnc[nH]2)c1C | inactive |
| Oc1ccc2c3c1OC1[C@H](O)CC[C@@]4(O)[C@@H](C2)N(CC2CC2)CC[C@]314 (stereo not given in full) | inactive |
| O=C1NC(=O)C(CCOc2ccccc2)(CCc2ccccc2)C(=O)N1 | inactive |
| CC[N+]1(CCOC(=O)C(O)(c2ccccc2)c2ccccc2)CCCCC1 | inactive |
| C/C(CCc1c[nH]c2ccccc12)=N\O | inactive |
| CN=C(NC#N)NCCSCc1nc[nH]c1C | inactive |
| Cc1ncc(CC(=O)n2cc(C(=O)c3cc(Cl)ccc3O)cn2)s1 | 10 µM (active) |
| CC[C@]1(C(=O)OC)[C@H]2C(=O)N(Cc3ccccc3)C(=O)[C@H]2[C@H]2CN=C(SCc3ccc(C#N)cc3)N21 | inactive |
| Nc1ccc(Cc2ccc(N)c(Cl)c2)cc1Cl | inactive |
| C[C@]12CCCCC1=CC(=O)C1C2CC[C@@]2(C)C1C[C@@H](F)[C@@H]2O (stereo not given in full) | inactive |
| CCN1C(=O)NC(=O)C2(CCCC2)C1=O | inactive |
| NC(=O)Cn1cc(C(=O)c2ccccc2F)c2ccccc21 | 0.58 µM (active) |
| COc1cc(OC)cc(C2(C#N)CCN(C)CC2)c1 | inactive |
| C[C@@H]1C[C@@H]2O[C@H]2/C=C\C=C\C(=O)Cc2c(Cl)c(O)cc(O)c2C(=O)O1 | 9.2 µM (active) |
| Cc1nc2ccccc2c(=O)n1-c1ccc(Cl)cc1Cl | inactive |

| SMILES | Potency |
| --- | --- |
| CCOC(=O)c1c(N)n(CCN2CCOCC2)c2nc3ccccc3nc12 | inactive |
| Cn1cc(C(=O)OCC(=O)N2CCCC2)c2ccccc21 | inactive |
| CCOC(=O)CC(SP1(=S)OCC2(CCCCO2)C(C2CCCCO2)O1)C(=O)OCC (stereo not given) | inactive |
| CCOC(=O)c1c(N)n(Cc2ccccc2)c2nc3ccccc3nc12 | inactive |
| N#Cc1ccc(Cn2cc(C(=O)c3ccco3)c3ccccc32)cc1 | inactive |
| CN1CCCC(=C(c2cccs2)c2cccs2)C1 | inactive |
| C[C@]12CCC3C(CC[C@H]4[C@H](O)[C@H](O)CC[C@]34C)C1CCC2=O (stereo not given in full) | inactive |
| COC(=O)[C@@H]1C(OC(=O)c2ccccc2)CC2CCC1N2C (stereo not given in full) | inactive |
| C=C(C)C1(CCCC)C(=O)NC(=S)NC1=O | inactive |
| Cc1cc(-c2ccc(N)c(C)c2)ccc1N | inactive |
| CCOC(=O)C1(c2ccccc2)CCN(CC(O)c2ccc(NC(C)=O)cc2)CC1 (stereo not given) | inactive |
| O=c1c2ccccc2nc(/C=C/c2ccco2)n1-c1ccccc1O | 23.1 µM (active) |
| O=C(N/N=C/c1ccc([N+](=O)[O-])o1)c1cc([N+](=O)[O-])cc([N+](=O)[O-])c1O | inactive |
| O=c1[nH]c(CN2CC=C(c3ccccc3)CC2)nc2scc(-c3cccs3)c12 | 25.9 µM (active) |
| Cc1cc(C)c2c(c1)NP(=S)(c1ccccc1)N2 (stereo not given) | inactive |
| CCOc1ccc(CN(CCCl)CCCl)cc1C(=O)OC | inactive |
| CC1CCCN1CCC(C(N)=O)(c1ccccc1)c1ccccc1 (stereo not given) | inactive |
| CC(=O)C1(O)CCC2C3CCC4=C(Cl)C(=O)CCC4(C)C3CCC21C (stereo not given) | inactive |
| Cc1cc2ccccn2c1C(C[N+](=O)[O-])c1c(F)cccc1Cl (stereo not given) | 3.26 µM (active) |
| O=C1NC(=O)C(Cc2ccccc2)C(=O)N1 | inactive |
| CC(CC(C#N)(c1ccccc1)c1ccccc1)N1CCCCC1 (stereo not given) | inactive |
| CCC1(CC(C)c2ccccc2)C(=O)NC(=O)NC1=O (stereo not given) | inactive |
